This is a sample that favours compounds with a hit; in the whole collection about 4.1% have one here.
ssDAF-12 act – activates DAF-12 receptor from parasite S. stercoralis; activation, % at 6.8 µM; HEK293 ssDAF-12/GRIP1 lit1-tk-luc reporter, luminescence; % of 3 µM dafachronic acid response; 1% of 370,000 active; AID 652126;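 active means activation above the mean over all tested compounds plus 3 SD, cut at about 0.9% in these data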
hcDAF-12 act – H. contortus DAF-12 activation, primary screen; HEK293 hcDAF-12 lit1-tk-luc reporter, luminescence; 0% DMSO, 100% Δ7-dafachronic acid; activation, % at 6.8 µM; 1.4% of 370,000 active; AID 652067;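 active means activation above the mean of all tested compounds plus 3 SD, cut at about 5.5% in these data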
hgDAF-12 ag – hgDAF-12 agonism, primary luciferase screen; AID 687014; activation, % at 6.8 µM; 1.8% of 370,000 active; HEK293 GAL4-hgDAF12 UAS-luciferase reporter, agonist luminescence; normalized to butyrate control;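 active means activation above a cutoff set at the mean of all screened compounds plus 3 SD, cut at about 10% in these data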
DAX1 inh-1 – NR0B1 (DAX1) inhibition. inhibition, % at 6.75 µM. 0.99% of 340,000 active. AID 504766. P51843. HEK293 Gal4-DAX1 luciferase reporter, luminescence;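 active means inhibition above the mean over all tested compounds plus 3 SD, cut at about 4.2% in these data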;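 further: inhibition shows as a rise in luminescence from relieved DAX1 repression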
Target sequence (P51843 207-470 limits assumed): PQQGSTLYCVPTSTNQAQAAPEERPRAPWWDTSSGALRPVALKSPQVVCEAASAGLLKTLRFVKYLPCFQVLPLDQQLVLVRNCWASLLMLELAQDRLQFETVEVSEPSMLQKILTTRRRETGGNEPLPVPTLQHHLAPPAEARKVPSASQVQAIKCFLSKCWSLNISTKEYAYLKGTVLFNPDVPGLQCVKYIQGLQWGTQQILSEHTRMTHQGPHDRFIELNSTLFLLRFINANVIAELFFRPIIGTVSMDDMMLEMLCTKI
DAX1 inh-2 – blocks DAX1 repression of SF-1 activated StAR promoter; HEK293T StAR-luciferase reporter, SF-1/DAX-1 repression relief; inhibition, % at 6.8 µM; 1.1% of 370,000 active;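 active means inhibition above the mean over all tested compounds plus 3 SD, cut at about 3.6% in these data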;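 further: higher inhibition means more luminescence from relief of DAX-1 repression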
Each line names hits and unclear results; the compound was inactive in the other large screens.

CCOC(=O)CNC(=O)/C=C/c1ccc2c(c1)OCO2	ssDAF-12 act 0.9
COCc1cc(N2CCN(C(=O)OC(C)(C)C)C[C@H]2C)ccc1N1CCN(Cc2ccccc2)[C@@H](C)C1	none (no result: DAX1 inh-1)
C=CCSc1n[nH]c(-c2ccc(OCCCC)cc2)n1	ssDAF-12 act 0.9
COC(=O)c1cc(NC(=O)c2c(Cl)cnn2C)cc(C(=O)OC)c1	none
C(=N\Nc1nc(Nc2ccccc2)nc(N2CCOCC2)n1)/c1c[nH]c2ccccc12	none (no result: DAX1 inh-1)
CC(C)(C)c1ccc(C(=O)Nc2cc(Cl)ccc2-c2nn[nH]n2)cc1	none (no result: DAX1 inh-1, DAX1 inh-2)
CCCCCC(=O)N1C[C@@H](O)[C@H](n2cc(C3CC3)nn2)C[C@@H]1c1ccc(Cl)cc1	DAX1 inh-1 4.6
CN(C)c1ccc(N=Cc2nc(-c3ccccc3)oc2OC(=O)c2cccc(Cl)c2)cc1	hgDAF-12 ag 11.6
COc1cc(/C=C(\C#N)C(=O)Nc2cccc(C(=O)O)c2)ccc1OCc1ccc(C)cc1	hcDAF-12 act 6.5
COc1ccc(O)c(-c2cc(-c3cccs3)[nH]n2)c1	ssDAF-12 act 1.1, hcDAF-12 act 5.8
C=CCN1C(C(=O)OC)CN(Cc2cn(CCC3OCCO3)nn2)CCS1(=O)=O (centres undefined)	none (no result: DAX1 inh-1)
O=C(O)C1(c2ccccc2)CCN(S(=O)(=O)c2ccccc2)CC1	ssDAF-12 act 1.0
CC(C)CNC(=O)CC1Oc2ccccc2NC1=O (centres undefined)	none (no result: DAX1 inh-1)
Cc1cccc(N2C(=O)C=CC2=O)c1	none
COc1cccc(/C=N/NC(=O)C[n+]2ccccc2)c1OC	ssDAF-12 act 2.3
CCOC(=O)N[C@@H](Cc1cccnc1)C(=O)N1CCC[C@H]1C(=O)NCCc1ccccc1Cl	none (no result: DAX1 inh-1)
COc1ccc(OC)c(-c2nnc(SCC(=O)N3CCOCC3)o2)c1	none
CC(=O)Nc1ccc2c(c1)nc1n2CCSC1	none
CCN(CC)CCCNC(=O)C1CCN(c2ncnc3c2sc2cccc(F)c23)CC1	ssDAF-12 act 1.0
CN1CCc2c1nc1ccccc1c2N (tested in a mixture with another compound)	none
O=C(/C=C/Nc1ccc(Br)cc1F)c1ccccc1	none
O=C(Nc1nnc(Cc2ccc(Cl)cc2)s1)C1CCCO1 (centres undefined)	none
C=CCc1ccc(OCc2ccc(C(=O)O)o2)c(OC)c1	hcDAF-12 act 6.0
CCOc1ccc(CC(C(N)=O)C(N)=O)cc1CN(C)C	none
CCOC(=O)CCC(=O)N1CCNC(=O)C1	hcDAF-12 act 5.6
O=C(NC1CCCCN(Cc2ccc(OC(F)(F)F)cc2)C1=O)c1ccc2ccccc2c1 (centres undefined)	none (no result: DAX1 inh-1)
Cn1ccc(NC(=O)c2ccc([N+](=O)[O-])cc2)n1	DAX1 inh-1 7.0
COc1cccc(Cn2cc(COC(=O)NCCc3c[nH]c4ccccc34)nn2)c1	none (no result: DAX1 inh-1)
O=C(CCN1C(=O)/C(=C/c2ccc(F)cc2)SC1=S)NNC(=O)c1cccnc1	DAX1 inh-1 4.3
COC(=O)c1cn(NC(=O)Cc2cccc(OC)c2)c(=O)c2ccccc12	DAX1 inh-1 4.2
Cc1ccc(S(=O)(=O)N(C)Cc2ccc(C(=O)N/N=C/c3ccc(OC(F)F)cc3)cc2)cc1	DAX1 inh-1 6.2
O=C(CCNc1ccccc1)c1ccc2c(c1)OCO2	hgDAF-12 ag 11.3, DAX1 inh-1 4.8
Nc1cc(N)nc(SCC(=O)c2ccccc2)n1	none
CC(C)C[C@@H]1COc2cc(F)ccc2S(=O)(=O)N1C	none (no result: DAX1 inh-1)
COc1cc2c(cc1NC(=O)COC(=O)C(CCSC)NC(=O)c1ccccc1Cl)oc1ccccc12 (centres undefined)	ssDAF-12 act 2.5
CC(C)OC(=O)CSc1nnc2c3ccccc3n(C)c2n1	none
C/C(N)=C(/C#N)C(=O)CSc1nnnn1-c1ccccc1	none
COc1ccc2c(=O)c3c(=O)n(CCc4ccccc4)c(C(C)C)nc3oc2c1	DAX1 inh-1 4.7
O=C(NC1CCCCCCC1)c1cc(F)c(F)cc1Cl	none
CC1CCCN(C(C(=O)Nc2ccc3c(c2)OCO3)c2ccccc2)C1 (centres undefined)	hcDAF-12 act 6.3
COc1cc(C(=O)NNC(=O)C2CC=CCC2C(=O)O)cc(OC)c1OC (centres undefined)	ssDAF-12 act 1.9
c1ccc(CCNc2ncnc3c2cnn3-c2ccccc2)cc1	hgDAF-12 ag 11.9, DAX1 inh-2 3.7
COC(=O)C1CN(Cc2cn(CCOC(C)=O)nn2)CCS(=O)(=O)N1Cc1ccc(OC)cc1 (centres undefined)	none (no result: DAX1 inh-1)
CC(=O)Nc1c(C(=O)O)[nH]c2ccccc12	hcDAF-12 act 6.1
Cc1ccccc1CN1CCN(C(C)C(=O)NNC(=O)c2ccc(F)cc2)CC1 (centres undefined)	none
COc1ccc(Cl)cc1NC(=O)COC(=O)Cc1cc(OC)c(OC)c(OC)c1	ssDAF-12 act 2.8
C#CCn1c(=NC(=O)c2ccccc2[N+](=O)[O-])sc2cc(S(C)(=O)=O)ccc21	none
COc1ccc(OCc2cc(C(=O)N(C)C3CCOC3)no2)c(Cl)c1 (centres undefined)	none
O=C1CCN(Cc2ccccc2)C=C1c1ccc(Br)cc1	none
COc1ccc(-c2oc3cc(OC(C)=O)cc(OC(C)=O)c3c(=O)c2OC)cc1	none
CNc1cnn(-c2ccc(C)cc2)c(=O)c1Sc1ccc(C)cc1	none
COC(=O)C1C(=O)c2c([nH]c(C(=O)OC3CCCC3)c2C)CC1C (centres undefined)	hcDAF-12 act 6.0
Cc1cc(Nc2ccc(F)cc2F)n2ncnc2n1	DAX1 inh-1 4.9
COc1ccc(NC(=O)Nc2cccc(OC)c2)cc1	none
COc1ccc(CCC[C@H](CCC(=O)N(c2ccccc2)c2ccccc2)CCc2ccccc2)cc1	none (no result: DAX1 inh-1)
COc1ccccc1Nc1nc(-c2c(C)[nH]c3ccccc23)cs1	ssDAF-12 act 1.3
Cc1cccc(S(=O)(=O)N(C)C[C@H]2OCc3cnnn3CCCC(=O)N([C@H](C)CO)C[C@H]2C)c1	DAX1 inh-1 4.4
NC(=O)C1CCN(C(=S)c2ccc(-c3ccc(Br)cc3)o2)CC1	hgDAF-12 ag 11.9 (no result: DAX1 inh-1)
O=C(Nc1cccc2c1[nH]c(=O)c1ccccc12)C(F)(F)F	DAX1 inh-2 4.0
O=C(Nc1ccc2ccccc2c1)OC1CCS(=O)(=O)C1 (centres undefined)	ssDAF-12 act 2.1 (no result: DAX1 inh-1)
O=C(O)CCC(=O)Nc1nc2nccc(-c3ccccc3)n2n1	DAX1 inh-1 4.8
Cc1ccc(OCCSc2nc3ncnc(N)c3[nH]2)cc1	DAX1 inh-1 4.3
O=C(O)CCn1c(=O)sc2ccccc21	none
C#Cc1cccc(OC[C@@H](O)CN2CCC(C(O)(c3ccccc3)c3ccccc3)CC2)c1	none (no result: DAX1 inh-1)
FC(F)(F)c1ccccc1CN1CCCc2nc(-c3ccccc3)ccc21	none (no result: DAX1 inh-1)
CN(C)CCNC(=O)c1ccccc1	none
Cn1c(NC(=O)c2ccccc2)nc(Cc2ccccc2)c1Cc1ccccc1	none (no result: DAX1 inh-1)
C=CCc1ccc(OCCCCOc2ccc(C(=O)O)cc2)c(OC)c1	ssDAF-12 act 3.8 (no result: DAX1 inh-1)

Compound activity from PubChem BioAssay.
